Shown are actives, neighbours in structure and some others; about 10% of the full set was active somewhere.
GPT2 inh: inhibitors of human GPT2 alanine aminotransferase; Q8TD30; Recombinant GPT2, coupled pyruvate oxidase/HRP Amplex Red fluorescence; Potency, µM (doses to about 57.7 µM), actives largely listed as inhibitors; 100,000 tested, 0.25% active; also: nearly all actives have a fitted effect of over 60% in size
Target sequence (Q8TD30 whole entry, looked up): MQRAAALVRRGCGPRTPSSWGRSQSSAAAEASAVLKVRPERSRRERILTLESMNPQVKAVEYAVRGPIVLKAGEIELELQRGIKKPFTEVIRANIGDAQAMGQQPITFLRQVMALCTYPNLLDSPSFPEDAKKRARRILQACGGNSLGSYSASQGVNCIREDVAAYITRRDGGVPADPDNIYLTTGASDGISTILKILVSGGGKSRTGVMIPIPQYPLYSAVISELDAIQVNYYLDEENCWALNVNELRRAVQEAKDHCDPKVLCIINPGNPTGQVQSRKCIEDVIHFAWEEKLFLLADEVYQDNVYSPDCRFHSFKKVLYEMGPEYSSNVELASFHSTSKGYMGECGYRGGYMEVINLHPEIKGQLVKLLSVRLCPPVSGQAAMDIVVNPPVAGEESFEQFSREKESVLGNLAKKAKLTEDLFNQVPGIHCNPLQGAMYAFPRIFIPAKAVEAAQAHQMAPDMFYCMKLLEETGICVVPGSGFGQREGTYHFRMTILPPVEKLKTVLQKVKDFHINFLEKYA
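GPT2 10ng/uL, a-KG 250uM, L-Ala 2mM, HEPES pH7.5 + 0.0001% Tween; 30 min RT. Then Amplex mix (PO/HRP/ThPP), 30 min RT dark, fluorescence. AOA 50uM used as positive control.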
hNpr1 antagonist: human Npr1 receptor antagonism. 76,000 tested, 1.6% active. P16066. AID 1347048. HEK293 hNpr1 GloSensor cGMP, ANP-stimulated luminescence. Potency, µM (series often up to 46.3 µM), actives largely listed as inhibitors; calls by dose curve; also: nearly all actives have a fitted effect of over 60% in size
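HEK293 cells stably expressing human Npr1 and cGMP GloSensor pGS-40F, loaded 2 h with 2% GloSensor reagent, given compound 30 min at room temperature. Luminescence read before and 20 min after 0.1 nM hNppA.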
FLuc inh: inhibitors of firefly (Photinus pyralis) luciferase; purified P. pyralis luciferase, luminescence, biochemical; Potency, µM (highest dose often 115 µM), usual class: inhibitors; 76,000 tested, 2.5% active; AID 1347043; also: nearly all actives have a fitted effect of over 65% in size
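FLuc 10nM, D-luciferin 10uM, ATP 10uM, Mg acetate 10mM, Tris acetate pH 7.5, Tween/BSA; cpd qHTS; enzyme added last; CCD luminescence.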
HEK cytotox: HEK 293 cell cytotoxicity. Potency, µM (series often up to 115 µM), most hits filed as inhibitors. HEK 293 viability, ATP luminescence (CellTiter-Glo), 48-72 h. 94,000 tested, 6.6% active; also: nearly all actives have a fitted effect of over 60% in size
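HEK 293 cells seeded at 250 cells/well were exposed to compound for 48 or 72 hr at 37 degree Celsius. Viability taken as ATP content by CellTiter-Glo luminescence.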
NIH3T3 tox: kills NIH 3T3 cells; 94,000 tested, 4.3% active; AID 1345082; NIH 3T3 viability, CellTiter-Glo ATP luminescence, 48-72 h; Potency, µM (top dose mostly 96.7 µM), most hits filed as inhibitors; also: nearly all actives have a fitted effect of over 55% in size
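Cytotoxicity is measured as loss of cellular ATP: NIH 3T3 cells (400/well) are exposed to compound for 48 or 72 hr at 37 °C, then CellTiter-Glo luminescence is imaged after 10 min at room temperature.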
Numbers stand for hits; . = inactive; ? = inconclusive; / = not tested or not shown. Unless noted, calls follow the shape of the dose curve; as a rule, active = well fitted curve in the direction sought with a large enough effect; inconclusive = small, poorly fitted or top-dose-only effect, or another doubt; inactive = no such curve, though single readings can be large; an effect the other way counts as inactive or inconclusive.

SMILES | GPT2 inh | hNpr1 antagonist | FLuc inh | HEK cytotox | NIH3T3 tox
N#Cc1cccc(CN2C[C@H](O)C[C@H]2c2nc(-c3ccc4c(c3)OCO4)no2)c1 | ? | . | ? | 100µM | ?
COCCNC(=O)c1cn2ccnc(-c3ccc(OC)cc3)c2n1 | . | . | . | . | .
CCc1nc(-c2c3n(c(=O)n(CC(=O)Nc4cccc(C#N)c4)c2=O)CCCCC3)no1 | . | . | . | . | .
Cn1ncc2c(C(=O)Nc3ccccc3Cl)cc(-c3ccccc3C(F)(F)F)nc21 | / | / | / | ? | .
O=C1CC(c2ccccc2)N(C(=O)CNC(=O)c2ccc3cc[nH]c3c2)CCCCCN1 (centres undefined) | . | . | . | ? | .
COCCOC1CN(C2CCN(Cc3ccccc3)CC2)C12CCCCC2 (centres undefined) | . | . | . | . | ?
Cn1cc(-c2cccc(CO)c2)c2nc(COc3ccc(Cl)cc3)cn2c1=O | . | . | ? | 63µM | ?
COc1ncccc1-c1cnc2[nH]cc(CC(=O)Nc3cccnc3)c2c1 | . | ? | . | 89µM | ?
Cc1c(Cl)cccc1NC(=O)c1cnc(-c2ccccc2)nc1-c1ccncc1 | . | ? | . | ? | 35µM
COc1ccccc1-c1cccc(CN2CCCC(C(=O)NC(C)C)C2)c1 (centres undefined) | . | / | / | ? | 40µM
CCN(CC)C(=O)CCc1c(C)nn(-c2ccc(F)cc2)c1Oc1ccccc1C | . | . | . | ? | 40µM
Cn1ncc2c(C(=O)NCC3CC3)cc(-c3ccc(C(F)(F)F)cc3)nc21 | / | / | / | 31.6µM | ?
COc1ccc(CN2CC(Oc3ccccc3C(=O)NC3CC3)C2)c(OC)c1 | . | . | . | ? | .
CSc1cccc(NC(=O)N2CCC(c3cc(-c4cccc(C)c4)n[nH]3)CC2)c1 | ? | . | . | 45µM | 18µM
COCC(=O)N1CCC(Oc2nccnc2N2CCc3ccccc32)C1 (centres undefined) | . | . | 35µM | . | .
Cc1noc(-c2cn(C3CCN(C(=O)c4ccc(F)cc4Cl)C3)nn2)n1 (centres undefined) | . | . | . | . | .
COc1cccc(-c2cc(C3CCN(S(=O)(=O)c4ccc(C#N)cc4)CC3)[nH]n2)c1 | . | ? | . | 28µM | 28µM
COCCn1nc2n(c1=O)CCN(C(=O)COc1ccc(Cl)cc1C)CC2 | . | . | . | ? | .
CCOc1ccc(C(=O)Nc2cccc(-c3nnc4n3CCCC4)c2)cc1 | . | . | 25.1µM | ? | ?
COc1ccc(F)cc1-c1cccc(CN)c1 | . | / | / | ? | .
Cc1cc(Cn2cc3c4c(cccc42)[C@H](CC(C)C)N[C@H](C(=O)NCc2ccc(C)o2)C3)no1 | ? | . | . | 32µM | ?
CO[C@H]1CN(C(C)C)[C@H]1C1CCN(C(=O)c2ccc(C#N)cc2)CC1 | . | / | / | . | .
c1cc(-c2cc3c(ccn3Cc3ccncc3)c(N3CCOCC3)n2)cc(N2CCOCC2)c1 | . | . | . | ? | 31.6µM
CCC(C)C(=O)N1CCC2(CC1)NCCc1c2[nH]c2ccccc12 (centres undefined) | ? | . | . | . | .
O=C(NC1CCCC1)c1cc(-c2cccc(C(F)(F)F)c2)c2cccn2n1 | . | / | / | 40µM | ?
SMILES | GPT2 inh | hNpr1 antagonist | FLuc inh | HEK cytotox | NIH3T3 tox
COCc1nnc(C2CC3(CCN(C(=O)c4ccc(OC)c(F)c4)CC3)CN2C)o1 (centres undefined) | . | / | / | . | .
NCc1ccc(-c2ccc(F)cc2F)cc1 | . | / | / | ? | ?
O=C(NCCc1ccc(F)cc1)C1CCCN(c2nccc(Nc3ccccc3F)n2)C1 (centres undefined) | . | / | / | ? | 28µM
O=C1CC(c2noc(Cc3ccc(Cl)cc3)n2)CN1C1CCCCC1 (centres undefined) | ? | . | . | 71µM | ?
COc1ccccc1Nc1ccnc(N2CCN(C(=O)c3ccccc3C)CC2)n1 | . | / | / | 45µM | ?
O=C(NCC(F)(F)F)C1CCCN(c2nccc(Nc3ccccc3F)n2)C1 (centres undefined) | . | / | / | ? | ?

Assay outcomes as filed in PubChem.
